Holding throughout (assay): DAPPL (digital affinity profiling via proximity ligation, sequencing); 10 mM Tris-HCl pH 7.5, 50 mM NaCl, 1 mM DTT, 4% glycerol, room temperature, 30 min; GST-TFs on glutathione beads, 16-mer random dsDNA library, 0.1% formaldehyde crosslink after washing; high values mean tight binding
For one test, the target named is T1, FEV (Homo sapiens, UniProt Q99581 1-238).
T1 sequence: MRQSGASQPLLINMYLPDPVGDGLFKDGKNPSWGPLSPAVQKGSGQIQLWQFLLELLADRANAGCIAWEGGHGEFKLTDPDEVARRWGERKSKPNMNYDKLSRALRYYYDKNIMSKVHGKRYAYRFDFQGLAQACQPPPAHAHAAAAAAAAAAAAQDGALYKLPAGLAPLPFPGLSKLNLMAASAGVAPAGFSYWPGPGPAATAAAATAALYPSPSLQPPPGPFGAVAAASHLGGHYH
The note with it: protein: recombinant; tags: N-terminal GST; dsDNA, one strand shown. The gist of the method:
(§1)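 Yeast served to express human transcription factors as GST fusions, which were then captured on glutathione beads and labelled with DNA barcodes. Pooled with a tag-only sample, they were incubated with 200 nmole of a 16-mer random double-stranded DNA library for 30 min at room temperature in Tris/NaCl/DTT/glycerol buffer, washed, crosslinked with 0.1% formaldehyde, ligated by proximity, amplified by PCR and sequenced. Dividing each hexamer's read frequency for a factor by its frequency for the tag-only sample gives the binding signal.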

The next test addresses ETV5 (Homo sapiens, UniProt P41161 1-510). Particulars: protein: recombinant; tags: N-terminal GST; dsDNA, one strand shown. The gist of the method: as §1
A further test concerns the target HSF1 (Homo sapiens, UniProt Q00613 1-529). The note with it: protein: recombinant; tags: N-terminal GST; chain copies: 3; dsDNA, one strand shown. The gist of the method:
as §1

The target of another test is T2, SPIC (Homo sapiens, UniProt Q8N5J4 1-248).
T2 sequence: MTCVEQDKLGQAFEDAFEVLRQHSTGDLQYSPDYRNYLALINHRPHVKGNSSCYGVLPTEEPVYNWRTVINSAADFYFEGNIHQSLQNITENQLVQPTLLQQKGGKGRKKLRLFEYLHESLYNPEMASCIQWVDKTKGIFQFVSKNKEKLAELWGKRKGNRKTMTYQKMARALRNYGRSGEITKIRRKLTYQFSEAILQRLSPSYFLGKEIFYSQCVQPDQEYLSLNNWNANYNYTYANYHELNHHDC
The note with it: protein: recombinant; tags: N-terminal GST; dsDNA, one strand shown. The gist of the method:
as §1

The next test concerns the target ELF4 (Homo sapiens, UniProt Q99607 1-663). The note with it: protein: recombinant; tags: N-terminal GST; dsDNA, one strand shown. The gist of the method: as §1
A further test has as its target T3, ELK4 (Homo sapiens, UniProt P28324-2 1-405).
T3 sequence: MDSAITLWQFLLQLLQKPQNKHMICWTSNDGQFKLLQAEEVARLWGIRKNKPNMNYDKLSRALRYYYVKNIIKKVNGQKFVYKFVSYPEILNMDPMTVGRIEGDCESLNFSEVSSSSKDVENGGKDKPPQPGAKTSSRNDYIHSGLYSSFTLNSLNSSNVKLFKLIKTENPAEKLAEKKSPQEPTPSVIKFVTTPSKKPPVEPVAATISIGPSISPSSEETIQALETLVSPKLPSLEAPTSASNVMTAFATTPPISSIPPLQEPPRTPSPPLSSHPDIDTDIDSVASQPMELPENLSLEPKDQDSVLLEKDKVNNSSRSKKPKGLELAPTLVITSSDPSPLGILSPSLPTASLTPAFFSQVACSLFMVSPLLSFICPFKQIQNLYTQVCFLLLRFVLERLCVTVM
Particulars: protein: recombinant; tags: N-terminal GST; dsDNA, one strand shown. The gist of the method: as §1

The target of the next test is T4, ETV2 (Homo sapiens, UniProt O00321 1-342).
T4 sequence: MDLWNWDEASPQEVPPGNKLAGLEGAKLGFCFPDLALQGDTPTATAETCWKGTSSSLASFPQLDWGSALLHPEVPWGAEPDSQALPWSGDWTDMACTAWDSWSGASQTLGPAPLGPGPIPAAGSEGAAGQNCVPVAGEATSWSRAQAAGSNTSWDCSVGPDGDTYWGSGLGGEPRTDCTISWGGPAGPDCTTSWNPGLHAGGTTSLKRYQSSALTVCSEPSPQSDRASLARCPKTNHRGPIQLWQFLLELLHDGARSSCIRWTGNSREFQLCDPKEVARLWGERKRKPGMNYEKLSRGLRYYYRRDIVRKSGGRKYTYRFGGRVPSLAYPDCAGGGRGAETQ
Particulars: protein: recombinant; tags: N-terminal GST; dsDNA, one strand shown. The gist of the method:
as §1

A further test deals with T5, ELF3 (Homo sapiens, UniProt P78545 1-371).
T5 sequence: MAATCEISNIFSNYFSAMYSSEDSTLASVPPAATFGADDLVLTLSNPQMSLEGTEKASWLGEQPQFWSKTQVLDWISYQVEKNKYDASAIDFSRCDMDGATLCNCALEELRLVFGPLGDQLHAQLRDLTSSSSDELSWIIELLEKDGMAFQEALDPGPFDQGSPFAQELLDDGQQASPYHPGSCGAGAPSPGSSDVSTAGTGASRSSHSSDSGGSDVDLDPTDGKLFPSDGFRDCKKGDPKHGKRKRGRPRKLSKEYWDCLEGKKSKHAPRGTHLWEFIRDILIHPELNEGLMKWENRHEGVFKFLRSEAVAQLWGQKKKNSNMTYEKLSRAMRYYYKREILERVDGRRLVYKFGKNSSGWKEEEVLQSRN
The note with it: protein: recombinant; tags: N-terminal GST; dsDNA, one strand shown. The gist of the method:
as §1

The target in the next test is CRX (Homo sapiens, UniProt O43186 1-299). The note with it: protein: recombinant; tags: N-terminal GST; dsDNA, one strand shown. The gist of the method:
as §1

The target in the next test is ETV1 (Homo sapiens, UniProt P50549 1-477). Particulars: protein: recombinant; tags: N-terminal GST; dsDNA, one strand shown. The gist of the method:
as §1

Another test concerns the target T6, ERF (Homo sapiens, UniProt P50548 1-548).
T6 sequence: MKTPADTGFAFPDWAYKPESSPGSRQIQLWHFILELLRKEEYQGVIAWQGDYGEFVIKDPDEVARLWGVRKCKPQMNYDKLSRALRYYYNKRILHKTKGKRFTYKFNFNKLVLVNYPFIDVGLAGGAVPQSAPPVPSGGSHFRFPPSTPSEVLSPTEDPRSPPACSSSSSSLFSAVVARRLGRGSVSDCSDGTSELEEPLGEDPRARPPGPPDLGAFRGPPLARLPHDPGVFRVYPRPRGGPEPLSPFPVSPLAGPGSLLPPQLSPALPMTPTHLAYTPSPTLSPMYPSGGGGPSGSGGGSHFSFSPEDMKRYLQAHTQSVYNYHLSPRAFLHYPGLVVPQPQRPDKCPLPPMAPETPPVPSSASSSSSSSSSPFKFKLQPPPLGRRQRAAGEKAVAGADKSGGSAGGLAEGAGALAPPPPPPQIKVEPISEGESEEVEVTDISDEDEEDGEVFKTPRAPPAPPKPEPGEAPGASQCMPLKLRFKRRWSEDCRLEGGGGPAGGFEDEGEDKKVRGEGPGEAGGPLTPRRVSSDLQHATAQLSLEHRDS
Particulars: protein: recombinant; tags: N-terminal GST; dsDNA, one strand shown. The gist of the method:
as §1

The next test addresses T7, ETV3L (Homo sapiens, UniProt Q6ZN32 1-361).
T7 sequence: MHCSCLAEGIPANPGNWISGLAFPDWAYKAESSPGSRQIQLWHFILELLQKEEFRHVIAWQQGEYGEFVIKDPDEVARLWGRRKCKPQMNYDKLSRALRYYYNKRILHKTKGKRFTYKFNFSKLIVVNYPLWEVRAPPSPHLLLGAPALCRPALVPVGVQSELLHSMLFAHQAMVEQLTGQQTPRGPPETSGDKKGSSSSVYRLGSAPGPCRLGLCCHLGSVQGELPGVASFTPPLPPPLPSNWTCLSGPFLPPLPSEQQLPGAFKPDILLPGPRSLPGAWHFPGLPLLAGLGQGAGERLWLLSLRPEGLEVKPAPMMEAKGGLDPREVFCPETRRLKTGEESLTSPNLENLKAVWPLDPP
Particulars: protein: recombinant; tags: N-terminal GST; dsDNA, one strand shown. The gist of the method: as §1

The target in a further test is T8, ETS2 (Homo sapiens, UniProt P15036 1-469).
T8 sequence: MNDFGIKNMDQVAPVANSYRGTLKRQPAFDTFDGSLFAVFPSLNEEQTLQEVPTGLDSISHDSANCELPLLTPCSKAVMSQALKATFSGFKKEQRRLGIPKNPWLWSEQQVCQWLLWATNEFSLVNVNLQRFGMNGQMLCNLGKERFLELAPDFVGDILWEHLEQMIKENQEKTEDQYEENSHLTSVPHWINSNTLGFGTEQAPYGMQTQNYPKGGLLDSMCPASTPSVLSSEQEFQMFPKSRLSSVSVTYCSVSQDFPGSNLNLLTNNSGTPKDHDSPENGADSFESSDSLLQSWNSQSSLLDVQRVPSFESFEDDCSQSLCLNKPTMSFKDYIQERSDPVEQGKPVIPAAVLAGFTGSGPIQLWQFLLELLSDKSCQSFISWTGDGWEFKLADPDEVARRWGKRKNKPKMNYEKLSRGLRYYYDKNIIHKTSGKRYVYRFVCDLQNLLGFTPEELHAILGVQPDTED
The note with it: protein: recombinant; tags: N-terminal GST; dsDNA, one strand shown. The gist of the method:
as §1

The target in a further test is T9, SPDEF (Homo sapiens, UniProt O95238 1-335).
T9 sequence: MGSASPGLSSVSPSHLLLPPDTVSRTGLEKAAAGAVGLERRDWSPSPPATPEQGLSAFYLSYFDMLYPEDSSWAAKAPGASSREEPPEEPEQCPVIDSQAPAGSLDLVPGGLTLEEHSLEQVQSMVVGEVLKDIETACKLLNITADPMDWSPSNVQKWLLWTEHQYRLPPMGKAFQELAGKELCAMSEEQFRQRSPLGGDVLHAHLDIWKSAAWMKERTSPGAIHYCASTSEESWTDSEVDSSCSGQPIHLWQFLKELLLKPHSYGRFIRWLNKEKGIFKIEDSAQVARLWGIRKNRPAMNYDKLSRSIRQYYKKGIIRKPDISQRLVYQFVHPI
The note with it: protein: recombinant; tags: N-terminal GST; dsDNA, one strand shown. The gist of the method:
as §1

The next test concerns the target T10, ETV7 (Homo sapiens, UniProt Q9Y603 1-341).
T10 sequence: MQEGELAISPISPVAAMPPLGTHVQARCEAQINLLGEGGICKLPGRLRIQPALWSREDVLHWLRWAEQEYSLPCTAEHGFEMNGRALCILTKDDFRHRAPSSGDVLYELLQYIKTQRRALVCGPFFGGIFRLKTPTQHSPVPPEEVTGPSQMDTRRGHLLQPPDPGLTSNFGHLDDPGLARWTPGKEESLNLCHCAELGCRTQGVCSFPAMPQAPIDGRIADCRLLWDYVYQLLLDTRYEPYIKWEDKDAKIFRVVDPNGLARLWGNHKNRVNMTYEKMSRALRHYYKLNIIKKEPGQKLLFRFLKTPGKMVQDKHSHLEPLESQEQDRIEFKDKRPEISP
Particulars: protein: recombinant; tags: N-terminal GST; dsDNA, one strand shown. The gist of the method: as §1

A further test deals with T11, ELF5 (Homo sapiens, UniProt Q9UKW6-2 1-255).
T11 sequence: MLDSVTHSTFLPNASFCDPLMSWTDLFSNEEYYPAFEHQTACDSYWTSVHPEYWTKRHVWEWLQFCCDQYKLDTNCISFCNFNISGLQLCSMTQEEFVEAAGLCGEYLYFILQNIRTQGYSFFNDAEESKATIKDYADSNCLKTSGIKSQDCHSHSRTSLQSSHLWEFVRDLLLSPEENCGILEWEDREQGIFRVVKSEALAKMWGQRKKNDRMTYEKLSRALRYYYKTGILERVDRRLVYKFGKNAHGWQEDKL
The note with it: protein: recombinant; tags: N-terminal GST; dsDNA, one strand shown. The gist of the method:
as §1

For a further test, the target named is T12, ETV3 (Homo sapiens, UniProt P41162-2 1-143).
T12 sequence: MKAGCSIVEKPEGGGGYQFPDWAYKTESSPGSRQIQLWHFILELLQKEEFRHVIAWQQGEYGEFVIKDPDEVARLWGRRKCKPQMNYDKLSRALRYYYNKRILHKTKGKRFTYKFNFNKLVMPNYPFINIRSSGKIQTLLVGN
Particulars: protein: recombinant; tags: N-terminal GST; dsDNA, one strand shown. The gist of the method:
as §1

A further test deals with ETV6 (Homo sapiens, UniProt P41212 1-452). The note with it: protein: recombinant; tags: N-terminal GST; dsDNA, one strand shown. The gist of the method: as §1
ETV6, sequence (P41212 whole entry): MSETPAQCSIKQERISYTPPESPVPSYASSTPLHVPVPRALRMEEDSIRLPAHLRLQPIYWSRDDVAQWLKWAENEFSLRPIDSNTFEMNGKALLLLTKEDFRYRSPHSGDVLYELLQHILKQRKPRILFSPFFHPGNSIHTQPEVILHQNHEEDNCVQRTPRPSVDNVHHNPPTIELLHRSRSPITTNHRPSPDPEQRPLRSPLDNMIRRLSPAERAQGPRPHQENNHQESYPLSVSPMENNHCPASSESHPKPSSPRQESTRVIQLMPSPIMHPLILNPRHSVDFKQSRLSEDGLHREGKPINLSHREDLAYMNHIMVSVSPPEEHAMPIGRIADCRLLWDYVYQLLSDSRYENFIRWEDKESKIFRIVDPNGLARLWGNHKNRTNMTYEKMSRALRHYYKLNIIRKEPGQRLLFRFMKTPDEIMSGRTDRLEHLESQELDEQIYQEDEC

ELF4, sequence (Q99607 whole entry): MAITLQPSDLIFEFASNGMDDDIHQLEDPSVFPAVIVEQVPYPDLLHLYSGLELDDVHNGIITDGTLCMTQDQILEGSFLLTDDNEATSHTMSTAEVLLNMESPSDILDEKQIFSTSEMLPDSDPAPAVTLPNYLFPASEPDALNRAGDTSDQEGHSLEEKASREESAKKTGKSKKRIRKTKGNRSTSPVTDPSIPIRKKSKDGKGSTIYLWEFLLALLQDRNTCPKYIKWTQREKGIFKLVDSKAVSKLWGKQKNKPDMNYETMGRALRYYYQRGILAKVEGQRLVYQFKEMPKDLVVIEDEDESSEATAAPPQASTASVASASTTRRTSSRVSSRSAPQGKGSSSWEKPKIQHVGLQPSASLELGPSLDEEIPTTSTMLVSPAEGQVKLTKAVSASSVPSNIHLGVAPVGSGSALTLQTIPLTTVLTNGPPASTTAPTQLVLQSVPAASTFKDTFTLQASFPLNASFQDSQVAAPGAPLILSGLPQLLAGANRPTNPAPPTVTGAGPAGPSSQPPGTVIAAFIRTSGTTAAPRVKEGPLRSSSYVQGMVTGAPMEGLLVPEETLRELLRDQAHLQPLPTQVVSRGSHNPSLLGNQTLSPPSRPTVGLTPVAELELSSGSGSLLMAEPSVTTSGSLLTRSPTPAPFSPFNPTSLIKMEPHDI
CRX, sequence (O43186 whole entry): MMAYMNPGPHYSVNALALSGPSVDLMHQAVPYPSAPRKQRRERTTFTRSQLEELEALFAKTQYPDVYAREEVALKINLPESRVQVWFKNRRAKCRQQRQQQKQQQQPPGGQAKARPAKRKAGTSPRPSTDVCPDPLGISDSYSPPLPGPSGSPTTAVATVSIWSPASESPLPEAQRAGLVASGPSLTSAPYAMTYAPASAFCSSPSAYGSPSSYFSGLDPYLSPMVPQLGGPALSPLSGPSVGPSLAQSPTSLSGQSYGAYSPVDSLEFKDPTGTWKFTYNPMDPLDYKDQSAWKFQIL
ETV1, sequence (P50549 whole entry): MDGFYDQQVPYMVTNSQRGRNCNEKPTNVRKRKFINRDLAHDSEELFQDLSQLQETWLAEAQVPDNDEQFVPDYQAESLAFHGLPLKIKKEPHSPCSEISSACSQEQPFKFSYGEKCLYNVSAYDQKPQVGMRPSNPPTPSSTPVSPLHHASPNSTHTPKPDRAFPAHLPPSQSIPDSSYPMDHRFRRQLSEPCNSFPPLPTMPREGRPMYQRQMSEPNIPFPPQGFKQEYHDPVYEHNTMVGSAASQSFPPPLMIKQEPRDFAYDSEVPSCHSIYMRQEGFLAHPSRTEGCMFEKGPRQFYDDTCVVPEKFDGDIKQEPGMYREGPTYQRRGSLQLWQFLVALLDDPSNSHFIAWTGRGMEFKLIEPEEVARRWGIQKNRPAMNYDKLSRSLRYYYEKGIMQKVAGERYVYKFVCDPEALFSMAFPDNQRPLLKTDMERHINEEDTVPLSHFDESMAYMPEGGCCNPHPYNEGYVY
HSF1, sequence (Q00613 whole entry): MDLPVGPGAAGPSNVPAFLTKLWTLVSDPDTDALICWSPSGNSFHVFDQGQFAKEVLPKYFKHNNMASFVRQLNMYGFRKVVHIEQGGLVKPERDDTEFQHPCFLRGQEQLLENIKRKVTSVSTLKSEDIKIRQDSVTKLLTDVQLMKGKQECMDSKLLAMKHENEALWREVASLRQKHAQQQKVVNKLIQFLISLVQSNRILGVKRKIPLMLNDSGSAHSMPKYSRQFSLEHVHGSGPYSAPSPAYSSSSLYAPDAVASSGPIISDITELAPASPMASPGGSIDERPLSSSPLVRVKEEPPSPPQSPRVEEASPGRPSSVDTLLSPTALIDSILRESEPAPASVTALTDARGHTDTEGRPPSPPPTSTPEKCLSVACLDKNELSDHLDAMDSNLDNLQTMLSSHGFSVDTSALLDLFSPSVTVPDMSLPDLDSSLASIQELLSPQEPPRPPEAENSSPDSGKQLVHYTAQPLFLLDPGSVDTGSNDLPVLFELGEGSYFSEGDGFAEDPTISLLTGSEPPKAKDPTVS
ETV5, sequence (P41161 whole entry): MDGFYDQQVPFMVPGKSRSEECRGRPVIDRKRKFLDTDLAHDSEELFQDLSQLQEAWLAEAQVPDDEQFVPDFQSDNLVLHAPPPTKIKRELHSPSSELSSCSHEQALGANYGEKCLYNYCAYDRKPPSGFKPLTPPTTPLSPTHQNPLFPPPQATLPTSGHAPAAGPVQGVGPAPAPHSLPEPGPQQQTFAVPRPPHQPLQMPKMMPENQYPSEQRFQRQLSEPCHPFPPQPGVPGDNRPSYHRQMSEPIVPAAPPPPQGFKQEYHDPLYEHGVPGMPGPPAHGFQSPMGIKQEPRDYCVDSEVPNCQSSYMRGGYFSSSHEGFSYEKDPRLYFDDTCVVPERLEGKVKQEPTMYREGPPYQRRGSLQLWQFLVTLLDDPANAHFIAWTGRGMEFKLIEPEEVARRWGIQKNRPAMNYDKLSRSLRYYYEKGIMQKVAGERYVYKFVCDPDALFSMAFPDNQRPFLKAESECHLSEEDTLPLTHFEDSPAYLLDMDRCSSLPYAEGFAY

Consider GAAATA, for which the binding signal is 1.54 fold enrichment (6-mer frequency, TF over GST control) with FEV; 1.63 fold enrichment (6-mer frequency, TF over GST control) in the test with ETV5; 1.21 fold enrichment (6-mer frequency, TF over GST control) in the test with HSF1; 1.43 fold enrichment (6-mer frequency, TF over GST control) with SPIC; 1.35 fold enrichment (6-mer frequency, TF over GST control) in the test with ELF4; 1.39 fold enrichment (6-mer frequency, TF over GST control) with ELK4. In addition, the binding signal is 1.42 fold enrichment (6-mer frequency, TF over GST control) with ETV2; 1.62 fold enrichment (6-mer frequency, TF over GST control) with ELF3; 1.11 fold enrichment (6-mer frequency, TF over GST control) with CRX; 1.54 fold enrichment (6-mer frequency, TF over GST control) in the test with ETV1; 1.45 fold enrichment (6-mer frequency, TF over GST control) with ERF; 1.48 fold enrichment (6-mer frequency, TF over GST control) in the test with ETV3L. In addition, the binding signal with ETS2 is 1.51 fold enrichment (6-mer frequency, TF over GST control); with SPDEF, 1.52 fold enrichment (6-mer frequency, TF over GST control); in the test with ETV7, 1.6 fold enrichment (6-mer frequency, TF over GST control); in the test with ELF5 it was 1.73 fold enrichment (6-mer frequency, TF over GST control); with ETV3 it was 1.54 fold enrichment (6-mer frequency, TF over GST control); with ETV6, 1.75 fold enrichment (6-mer frequency, TF over GST control).

Values taken from article PMC7862700, “An all-to-all approach to the identification of sequence-specific readers for epigenetic DNA modifications on cytosine”.
